Assay results reported in paper PMC5540273 (PLoS ONE, 2017).

How the values were obtained:
Details in all cases: concentration: 1 μM,replicates: in singlicate; n = 1
CAMK1 = test system: CAMK1
CAMK2A = test system: CAMK2A
CAMK2B = test system: CAMK2B
CAMK2D = test system: CAMK2D
CAMK2G = test system: CAMK2G
CAMK4 = test system: CAMK4
CAMKK1 = test system: CAMKK1
CAMKK2 = test system: CAMKK2
CASK = test system: CASK
CDC2L1 = test system: T1, CDC2L1
T1 construct: gene CDK11B
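Note: KINOMEscan kinase panel screen.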

SMILES | %Inh (CAMK1) | %Inh (CAMK2A) | %Inh (CAMK2B) | %Inh (CAMK2D) | %Inh (CAMK2G) | %Inh (CAMK4) | %Inh (CAMKK1) | %Inh (CAMKK2) | %Inh (CASK) | %Inh (CDC2L1)
CCN(CC)CCOc1ccc(Nc2ncc3cc(-c4c(Cl)cccc4Cl)c(=O)n(C)c3n2)cc1 [SB-601273] | 51% | 4% | 0% | 5% | 29% | 0% | 20% | 22% | 22% | 18%
Nc1nc(Nc2ccccc2)cc(-c2ccc3c(N)n[nH]c3c2)n1 [GSK2225749] | 3% | 0% | 0% | 0% | 0% | 0% | 0% | 0% | 0% | 0%
CN(C)CC(O)COc1ccc(Nc2nccc(-c3cnn4nc(N5CCOCC5)ccc34)n2)cc1 (centres unmarked) [GW767488] | 31% | 25% | 25% | 32% | 46% | 0% | 62% | 51% | 19% | 20%
Cc1occc1-c1nc(N)c(OC[C@@H](N)Cc2c[nH]c3ccccc23)cc1-c1cc2c(C)n[nH]c2cn1 [GSK1660450] | 23% | 46% | 47% | 44% | 48% | 0% | 60% | 77% | 15% | 0%
C=CC(=O)Nc1cc2c(Nc3ccc(F)c(Cl)c3)ncnc2cc1OCCCN1CCOCC1 [GW781483] | 14% | 0% | 0% | 0% | 15% | 0% | 6% | 14% | 0% | 0%
C[C@H]1Oc2cc(cnc2N)-c2c(nn(C)c2C#N)CN(C)C(=O)c2ccc(F)cc21 | 29% | 5% | 2% | 0% | 3% | 67% | 49% | 61% | 5% | 0%
Cl.Cl.NC[C@H](Cc1ccc(C(F)(F)F)cc1)NC(=O)c1cc(Br)c(-c2ccnc3[nH]ccc23)s1 [GSK1487252] | 22% | 0% | 0% | 7% | 17% | 0% | 21% | 37% | 30% | 0%
Cl.Cl.Nc1nc(-c2ccc3c(N)n[nH]c3c2)cc(N2CCCC(NC(=O)c3ccccc3)C2)n1 (centres unmarked) [GSK2286775] | 18% | 0% | 0% | 11% | 19% | 0% | 18% | 14% | 16% | 0%
CC(C)Nc1cc(-c2ccc3c(N)n[nH]c3c2)nc(N)n1 [GSK2221681] | 24% | 0% | 0% | 0% | 27% | 0% | 0% | 5% | 13% | 0%
C[C@@H](Oc1cc(-c2cnn(C3CCNCC3)c2)cnc1N)c1c(Cl)ccc(F)c1Cl | 0% | 12% | 2% | 16% | 20% | 0% | 24% | 24% |  | 59%
Cc1ccc2c(-c3ccncc3)c(-c3ccc(F)cc3)nn2c1.Cl [GW461484] | 0% | 0% | 0% | 0% | 16% | 0% | 8% | 11% | 1% | 0%
CNC(=O)c1ccccc1Sc1ccc2c(/C=C/c3ccccn3)n[nH]c2c1 | 9% | 26% | 24% | 3% | 12% | 0% | 16% |  | 36% | 0%
O=C(NCCNc1ccnc(NCc2ccc(F)cc2)n1)c1cc2ccccc2s1 [GSK1379944] | 0% | 0% | 0% | 1% | 3% | 0% | 6% | 0% | 82% | 0%
C[C@@H]1CCN(C(=O)CC#N)C[C@@H]1N(C)c1ncnc2[nH]ccc12 | 21% | 0% |  | 0% | 0% | 0% | 0% | 0% | 0% | 2%
CCn1c(-c2nonc2N)nc2c(C#CC(C)(C)O)nc(OCCN)cc21.Cl.Cl [GSK902056] | 0% | 0% | 0% | 0% | 10% | 0% | 11% | 0% | 31% | 0%
CN(C)CCOc1ccc(-c2cc(-c3c[nH]nc3-c3ccccn3)ccn2)cc1 [GW835314] | 12% | 0% | 0% | 24% | 0% | 0% | 25% | 2% | 29% | 2%
Cc1n[nH]c2ccc(-c3cc(OC[C@@H](N)Cc4ccccc4)cnc3-c3ccoc3)cc12.O=C(O)C(F)(F)F.O=C(O)C(F)(F)F [GSK507358] | 15% | 0% | 0% | 28% | 31% | 0% | 21% | 32% | 3% | 0%
COc1ccc(C[C@@H](CN)NC(=O)c2cc(Br)c(-c3ccnc4[nH]ccc34)s2)cc1.Cl.Cl [GSK1389063] | 23% | 7% | 0% | 26% | 19% | 13% | 66% | 64% | 34% | 0%
Cc1ccc(-n2nc(C(C)(C)C)cc2NC(=O)Nc2ccc(OCCN3CCOCC3)c3ccccc23)cc1 [GW839464] | 4% | 13% | 13% | 11% | 3% | 16% | 12% | 0% | 14% | 0%
CCN(CC)CCCCNc1ncc2cc(-c3c(Cl)cccc3Cl)c(NC(=O)NC(C)(C)C)nc2n1 | 9% | 0% | 0% | 9% | 20% | 20% | 15% | 23% | 0% | 0%
Cc1cc2cn[nH]c2cc1-c1cccc2c(N)c(C(N)=O)nnc12 | 47% | 0% | 5% | 8% | 15% | 27% | 29% | 7% | 23% | 2%
Cl.Cl.NC[C@H](CC1CCCCC1)NC(=O)c1cc(Br)c(-c2ccnc3[nH]ccc23)s1 [GSK1581427] | 13% | 0% | 0% | 4% | 34% | 0% | 0% | 20% | 53% | 0%
Cl.Oc1cc(-c2nc(-c3ccccc3)[nH]c2-c2ccncc2)ccc1Cl [SB-386023] | 0% | 0% | 0% | 0% | 0% | 0% | 0% | 4% | 10% | 0%
CC(C)N1C(=O)Cc2cc(Nc3ncc(C(F)(F)F)c(NCc4cccc(S(C)(=O)=O)c4)n3)ccc21 | 0% | 22% | 14% | 5% | 0% | 0% | 2% | 23% | 0% | 0%
O=C(NCCCN1CCOC1=O)c1cnc(NCc2cc(Cl)ccc2Cl)nc1NC1CCCC1 | 33% | 0% | 2% | 4% | 6% | 10% | 4% | 6% |  | 1%
NC(=O)c1cc(-c2ccccc2)cc2c(C3CCNCC3)c[nH]c12 [GSK301362] | 30% | 0% | 0% | 23% | 19% | 0% | 0% | 4% | 18% | 0%
Cc1cc(C(=O)Nc2ccc(Oc3ccc4nc(NC(=O)C5CC5)cn4n3)cc2)nn1-c1ccccc1 | 10% | 0% | 0% | 12% | 0% | 16% | 22% | 16% | 0% | 18%
